Several values for one entry are separate records, joined by “and”; a condition that tells them apart may be missing. Identical values can stand only once. Compounds without any hit were thinned out: in the full panel of roughly 79,000, 15% have a hit. Unmarked numbers belong to inactive results. Activity calls are given as the source filed them. Cut-off read from the data, not from the text of the source: active = growth inhibition above about 70%; inactive = the rest.
Assay: NCI Yeast Anticancer Drug Screen. Data for the bub3 strain (AID 167)
Details: S. cerevisiae bub3 mutant strain, hits give high values
Method: Growth inhibition of yeast strains with defined genetic alterations is measured as a screen for potential anti-cancer activity. Selected strains with alterations in DNA damage repair or cell cycle control were exposed to compounds and growth inhibition was measured relative to vehicle treated controls. The strain used in this assay is bub3

[1] = at 5.0 µM (retest, dose inferred, filed as 0.5)
[2] = at 50.0 µM (retest, dose inferred, filed as 5.0)

Compound | growth inhibition (at 1.2 µM) | growth inhibition (at 3.7 µM) | growth inhibition [1] | growth inhibition (at 11.0 µM) | growth inhibition (at 33.0 µM) | growth inhibition [2] | growth inhibition (at 50.0 µM) | growth inhibition (at 100.0 µM)
Oc1ccc(-c2nc(-c3ccc(F)cc3)c(-c3ccc4ccccc4n3)[nH]2)cc1 | -32% | -20% | 5% | 96% (active) | 98% (active) | -31% | 91.8% (active) | 90% (active)
COc1cc(/C=C2\CCC/C(=C\c3ccc(O)c(OC)c3)C2=O)ccc1O | -5% | -2% | 1% | -2% | -4% | 15% | -24.9% and 44% | -12%
CC(/C=C/c1ccccc1)=N\NC(N)=S | 9% | -8% | 18% | -2% | -8% | 44% | 83.5% (active) | 13%
Cc1cc2cc3cc(C)c(N)cc3nc2cc1N | -20% | -5% | 23% | 8% | 69% | 96% (active) | 77.8% (active) | 92% (active)
Cc1ccc2c(c1)C1(SC(C)C(=O)N1c1ccc(Cl)cc1)C(=O)N2 (stereo not given) | 3% | 10% | 19% | 30% | 90% (active) | 88% (active) | 74.5% (active) | 99% (active)

— PubChem BioAssay (NCI)
